# From publication PMC12136788
# In all, about 24,000 sequences were measured (“enrichment r”: median about 0.99, highest 2% from about 3.7 on). The full list was thinned out, with the highest values kept by preference.
# T1: UNK ZnF1-3 (human, UniProt Q9C0B0 31-174)
# T1 sequence: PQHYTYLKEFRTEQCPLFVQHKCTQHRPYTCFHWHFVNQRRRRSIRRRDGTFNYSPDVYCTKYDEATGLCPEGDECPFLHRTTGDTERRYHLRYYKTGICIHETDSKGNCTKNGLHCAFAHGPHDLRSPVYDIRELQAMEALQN
# B1: chr14:35182089:35182090:-_ENSG00000165410_ENST00000422678|hu_mus|motif|central (ssRNA)
# RNA: GGGAGUUCUACAGUCCGACGAUCCUUAAGAUCAAAUGGCACUUGGCUAUUAUUUUAUAGUGGCUUUCCUUCAAGGGAAACGGCAACACUGCCCCCCAGUUUCUCUCCCAGCGUCGAGCGGUCCUUAAUAUCGUCCAAGCCAUUCAACAGAGGAUUGAGCAUCA
# B2: chr17:26793470:26793471:+_ENSMUSG00000001576_ENSMUST00000167662|mus_hu|FALSE|FALSE (ssRNA)
# RNA: GGGAGUUCUACAGUCCGACGAUCCGGAGCUUAGAGCCAAAAAUUACAAAUGGCAGAGACUUGAGCUAUCCAUAAGAUAAUUUUAAAAAUCCUUCCACUGGACACUCCCCUUCAUUACAAAAGUAUGCAAACAAUCUUGCUAUACAACAGAGGAUUGAGCAUCA
# B3: chr3:58389949:58389950:+_ENSMUSG00000075700_ENSMUST00000107924|mus_hu|FALSE|FALSE (ssRNA)
# RNA: GGGAGUUCUACAGUCCGACGAUCCAAGAAGAAAACCAUCAUACAUGCAUAAACCUUAUUUUCUUGGCCCCACUGCCAGAUGCUAGGAGCUUGCAUGCCAAAGAAAGCAAAAGGAUCCUUGCCAACAAUUAUUAAGCCUAUUAACAACAGAGGAUUGAGCAUCA
# B4: chr2:47387770:47387771:-_ENSG00000143933_ENST00000272298|hu_mus|hu_hu_hu_mus_True|18_38 (ssRNA)
# RNA: GGGAGUUCUACAGUCCGACGAUCAAGGUUUAAGGACAAUGACAGUAAGAUAAGGGAAGAAAACAUGGAGGAAUGAAGUCCUAAUUACUAUACAUGCAUAUUUUUUUACAGUAGGGGAGAAACCUUUUUUACAGAUAAGUUACACAACAGAGGAUUGAGCAUCA
# B5: chr10:117127018:117127019:-_ENSMUSG00000020184_ENSMUST00000020408|mus_mus|FALSE|FALSE (ssRNA)
# RNA: GGGAGUUCUACAGUCCGACGAUCAGAUGGAAAGGACUUCUCACAUACACUUCCAAAGUCCUUCCAAGCGGAGAUUAUUUAAAAUAUAAGGAAAAUAUAAACAGCCAAUGCAAAUUACUUAAAACACAAAUAUAAAAUAAACAACAACAGAGGAUUGAGCAUCA
# B6: chr13:90244479:90244480:+_ENSMUSG00000012422_ENSMUST00000161568|mus_hu|FALSE|FALSE (ssRNA)
# RNA: GGGAGUUCUACAGUCCGACGAUCCAAAAUGGUGUGCCCAGAGGAAAAGCAAGCACUAUUAAAUAUUAAUGCAAUCCUUAUCAACACAAAUUGAGCCAUUUUAAUAAAAAAGCUAGUCCAAAAAAGGUUCUCAUUCUAUAAAGACAACAGAGGAUUGAGCAUCA
# Target: T1, UNK ZnF1-3
# Assay: nsRBNS (natural sequence RNA bind-n-seq); RBNS binding buffer (assumed for nsRBNS): 25 mM Tris pH 7.5, 150 mM KCl, 3 mM MgCl2, 0.01% Triton X-100, 500 ug/ml BSA, 20 U/ml SUPERase-In, 4 C; UNK is unkempt and MSI1 is Musashi-1; names of the RNAs are library labels; protein concentration not given here; high values mean tight binding
row,Binder,binding signal [enrichment R]
1,B1,1.04
2,B2,3.67
3,B3,1.51
4,B4,1.7
5,B5,5.74
6,B6,4.62
